# Compound activity as filed in PubChem.
# HepG2 tox: counter-screen for TGF-b inhibitors: cytotoxicity in HepG2 cells. HepG2 CAGA-GFP viability, ATP luminescence, 18 h. Potency, µM (top dose mostly 46.1 µM), without a hit: at the top dose activity change, negative = cytotoxicity, usual class: cytotoxic. 410,000 compounds, 0.76% hits
#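 CellTiter-Glo luminescence gave cytotoxicity after 18 hours at 37 degrees C. The cells were HepG2 CAGA-GFP in 1% FBS DMEM, stimulated with 500 pg/mL TGF-beta after compound addition. %Activity was normalised to no-cell wells (complete cell-killing) and DMSO (no toxicity), and curves were fitted and classified.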
# TDP1 cell CPT: growth inhibition of DT40 Tdp1-/-;hTDP1 cells with camptothecin (screen for TDP1 inhibitors); chicken DT40 Tdp1-/-;hTDP1 cells + 20 nM CPT, ATP luminescence, 48 h; Potency, µM (series often up to 46.2 µM), without a hit: top-dose activity change, negative = growth inhibition, actives largely listed as inhibitors; 420,000 compounds, 12% hits; AID 686979; note: % is set by controls: 0 for no effect and ±100 for the full control effect; nearly all actives have a fitted effect of over 55% in size
#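 Chicken DT40 Tdp1-/- cells complemented with human TDP1, 400 cells/well, exposed to compounds plus 20 nM camptothecin for at least 48 h at 37 C; viability read as ATP content by CellTiter-Glo luminescence.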
# TGFb SMAD3 inh: blocks TGF-b signaling; AID 588855; 410,000 compounds, 1.2% hits; Potency, µM (top dose mostly 46.1 µM), for the others: top-dose activity, negative = inhibition, actives largely listed as inhibitors; HepG2 CAGA-GFP TGF-b/SMAD3 reporter, GFP fluorescence, 18 h; TGF-beta stimulated, 500 pg/mL final; note: % is set by controls: 0 for no effect and ±100 for the full control effect; nearly all actives have a fitted effect of over 65% in size
#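 GFP signal (ex488/em500-530) from TGF-beta-stimulated HEPG2 CAGA-GFP cells, 500 pg/mL final, 18 h at 37 degrees C in DMEM plus 1% FBS, normalized to unstimulated and DMSO-stimulated controls.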
# DT40 TDP1 no CPT: qHTS for Inhibitors of human tyrosyl-DNA phosphodiesterase 1 (TDP1): qHTS in cells in absence of CPT; DT40 Tdp1-/- hTDP1 cells, no CPT, ATP luminescence, 48 h; Potency, µM (titrated, usually from 46.2 µM), for inactives: top-dose activity change, negative = growth inhibition, actives largely listed as inhibitors; 420,000 compounds, 15% hits; AID 686978, 2013; note: % is set by controls: 0 for no effect and ±100 for the full control effect; nearly all actives have a fitted effect of over 55% in size
#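 Luminescent ATP content (CellTiter-Glo) served as the growth readout. Knockout chicken DT40 cells expressing human TDP1 were exposed to compounds without camptothecin for a minimum 48 hr at 37 °C.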
# ATXN2 expr inh: reduces ATXN2 reporter expression in HEK-293 cells | HEK-293 ATXN2-luciferase reporter, luminescence, 24 h | Potency, µM (doses to about 57 µM), inactives show at the highest dose activity change, negative = inhibition, most hits filed as inhibitors | 360,000 compounds, 0.72% hits; note: % is set by controls: 0 for no effect and ±100 for the full control effect; nearly all actives have a fitted effect of over 55% in size
#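 qHTS (up to 57 uM final) was run with 24 h compound exposure of reporter cells at 37 °C. Each well was multiplexed: SteadyGlo luminescence measured ATXN2-luciferase expression after a fluorogenic Gly-Phe-AFC viability readout (25 uM final).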
# S2 tox: reduces viability in counter-screen for ATXN expression inhibitors | S2 cells (HEK-293 line with an ATXN2-luciferase reporter) viability, CellTiter-Fluor protease fluorescence, 24 h | 400,000 compounds, 0.49% hits | Potency, µM (doses to about 56.7 µM), most hits filed as cytotoxic; note: nearly all actives have a fitted effect of over 40% in size
# * = called active by the depositor; i = inactive; ? = inconclusive; nt = no result shown; ! = not active in a repeat. In the library only some 17% were active in any assay of this set; here they are far more common. Calls come from the whole dose curve; as a rule, active = well fitted curve in the direction sought with a large enough effect; inconclusive = small, poorly fitted or top-dose-only effect, or another doubt; inactive = no such curve, though single readings can be large; an effect the other way counts as inactive or inconclusive. Potency is the fitted concentration of half-maximal effect.
SMILES,HepG2 tox,TDP1 cell CPT,TGFb SMAD3 inh,DT40 TDP1 no CPT,ATXN2 expr inh,S2 tox
CC(C)Oc1ccc(CNC(=O)C2=Cc3ccccc3OC2)cc1,-38.3%,20.6µM*,?,?,12.3%,i
CCOC(=O)C(=O)c1c(C)cc2ccccn12,0.3%,-14.3%,-3.3%,8.2%,2.6%,i
Cc1ccc(-c2cc(C(=O)N3CC(C)CC(C)C3)c3ccccc3n2)o1 (centres undefined),-11.1%,?,-7.9%,18.4µM*,-16.6%,i
S=C(NCc1ccccc1)NN1CCOCC1,-48.3%,-5.5%,0.0%,-13.6%,-12.5%,i
Cc1c(C(=O)NCc2ccc(Cl)c(Cl)c2)sc(=O)n1Cc1ccc(C(=O)N(C)C)cc1,1.5%,14.6µM*,?,10.3µM*,?,?
COC(=O)[C@]1(Cc2ccccc2)N[C@H](c2ccc(-c3ccc(Cl)c(Cl)c3)cc2)[C@@H]2C(=O)N(C)C(=O)[C@@H]21,-10.2%,18.4µM*,2.6%,18.4µM*,-6.4%,i
CNCC(=O)N[C@@H](CCCN=C(N)N)C(=O)N[C@H](C(=O)N[C@@H](Cc1ccc(O)cc1)C(=O)N[C@H](C(=O)N[C@@H](Cc1cnc[nH]1)C(=O)N1CCC[C@H]1C(=O)N[C@@H](C)C(=O)O)C(C)C)C(C)C,nt,-9.9%,nt,6.8%,nt,nt
CCOC(=O)C[C@H]1c2ccc(C(F)(F)F)cc2S(=O)(=O)N1C(C)(C)C,-0.8%,11.2µM*!,2.5%,?,-14.9%,i
CC(C)CCSc1nc2[nH]ncc2c(=O)[nH]1,-12.4%,-19.0%,-0.2%,21.6%,1.5%,?
O=C(Cc1ccc(NC(=O)C2CCCN(C(=O)CCc3ccccc3)C2)cc1)Nc1cccc(C(=O)N2CCCCC2)c1 (centres undefined),-4.3%,?,?,?,-8.3%,i
COc1ccc(OC)c2c1C(=O)c1ccccc1C2=O,-1.4%,-9.1%,42.9%,-29.4%,0.6%,i
Cc1n[nH]c(C)c1S(=O)(=O)N1CCCC(C(=O)NC2CCCCC2)C1 (centres undefined),4.2%,-20.7%,-14.1%,-16.1%,2.8%,i
O=C(NCCc1ccccc1)C(=O)NCCC1CCCCN1S(=O)(=O)c1ccccc1 (centres undefined),-13.0%,?,2.7%,?,-2.7%,i
O=C(Nc1ccc2c(c1)OCCO2)C1CCN(C(=O)c2ccc(F)cc2)CC1,-5.4%,?,?,?,34.0%,i
COc1ccccc1NC(=O)c1cc2ccccc2o/c1=N\O,-9.0%,20.6µM*,-14.1%,20.6µM*,5.0%,i
COc1cc2c(cc1OC)CN(C(=O)CCNC(=O)c1ccccc1Cl)CC2,4.9%,-14.5%,2.2%,5.3%,5.3%,i
O=C(NNC(=S)NC(=O)c1cccs1)c1cccnc1,-5.5%,?,13.0%,?,-17.3%,i
CC(C)c1ccc(NC2CCCN(C(=O)c3n[nH]c4c3CCC4)C2)cc1 (centres undefined),-3.7%,18.4µM*,-1.8%,?,-7.8%,i
Cc1nc(Br)c(Br)n1Cc1ccccc1,-23.0%,?,-11.0%,20.6µM*,nt,i
C/C(=N\NC(=S)NCc1ccccc1)c1ccc(C)o1,-13.3%,?,-15.2%,5.17µM*,-1.6%,i
COc1ccc2c(CNCCc3ccco3)c(C(=O)O)n(Cc3ccc(F)cc3)c2c1,-3.4%,?,-15.6%,?,16.1%,?
